Experimental data published in PubChem BioAssay AID1347076 (National Center for Advancing Translational Sciences (NCATS), 2019).
In all, about 400,000 compounds went through this assay and about 13,000 (3.2%) were called active. Not shown: some 18% with an inconclusive outcome. The call rests on the fitted dose curve; in most records, active means well fitted cell-killing curve with a large enough effect; inconclusive means small, poorly fitted or top-dose-only effect, or effect the other way; inactive means flat fitted curve, though single readings scatter. The entries come from a sample that favours actives as a whole.

experiment: qHTS assay for MDR1-selective chemotherapeutics: Primary screen using the drug-selected MDR subline cells KB-V1; settings: KB-V1 MDR cells viability, CellTiter-Glo, 72 h; series mostly up to 46.1 µM; activity change, negative = cytotoxicity: at the top concentration; further: nearly all actives have a fitted effect of over 60% in size
Procedure, shortened: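 Cells of the MDR subline KB-V1 are plated, dosed with compound at multiple concentrations, and incubated 72 h at 37 degrees C; CellTiter-Glo is then added and luminescence read after 10 min.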
On the % scale 0 is the no-effect control and ±100 the full control effect; potency means the concentration at half of the fitted maximal effect.

Row | SMILES | activity change, negative = cytotoxicity | Potency
1 | CSc1nc(Nc2ccc(F)cc2)cc(-c2ccccc2)n1 | 2.43% (inactive) | 
2 | O=S1(=O)CC(N2CCN(CCO)CC2)CN1C1CCCC1 (centres undefined) | -0.341% (inactive) | 
3 | O=C(NCCCNC(=O)c1ccccc1Cl)c1cnccn1 | 0.177% (inactive) | 
4 | CCOC(=O)c1c(-c2ccc(OC)cc2)oc2ccc(OCc3ccc(C(=O)OC)cc3)cc12 | 1.92% (inactive) | 
5 | COc1ccc(NC(=O)COC(=O)C2COc3ccccc3O2)cc1 (centres undefined) | 18.6% (inactive) | 
6 | COCCOCCn1cnc2ccccc21 | -0.954% (inactive) | 
7 | O=C(Nc1nc(-c2ccc3c(c2)OCO3)cs1)c1ccncc1 |  | 2.59 µM (active)
8 | COCCNCCOCCOc1cccc(OC)c1 | 7.45% (inactive) | 
9 | O=C(CCCn1c(SCC(=O)c2ccc(F)cc2)nc2ccccc2c1=O)NCc1ccco1 |  | 5.8 µM (active)
10 | O=C(CSc1nnc(-c2ccco2)n1-c1ccccc1)NCCc1ccccc1 | -20.9% (inactive) | 
11 | COc1ccc(C(=O)C(C)OC(=O)c2cccc(S(=O)(=O)Nc3c(C)n(C)n(-c4ccccc4)c3=O)c2)cc1 (centres undefined) | 0% (inactive) | 
12 | COc1ccc(Sc2ccc(NC(=O)c3cccc(Cl)c3)cc2C#N)cc1 | 2.24% (inactive) | 
13 | FC(F)(F)c1cccc(Nc2ncnc3ccccc23)c1 |  | 18.4 µM (active)
14 | Cc1cc2c(=O)n(C)c(SCC(=O)c3cc4ccccc4o3)nc2s1 | 0% (inactive) | 
15 | O=C(CCNS(=O)(=O)c1ccc(Br)cc1)NCC1CCCO1 (centres undefined) | -30.8% (inactive) | 
16 | COC(=O)C1NN=C(C(=O)c2ccc(Br)cc2)C1c1cccc(Br)c1 (centres undefined) |  | 23.1 µM (active)
17 | COCCn1c(CN(Cc2ccccc2)Cc2ccccc2)nc2c1c(=O)n(C)c(=O)n2C | -15.9% (inactive) | 
18 | Cc1ccc(C)c(NC(=O)CCC(=O)NNC(=O)c2cccs2)c1 | 24.8% (inactive) | 
19 | CN(C)c1ccc(/C=N\Nc2ccc([N+](=O)[O-])cc2[N+](=O)[O-])cc1Cl | -16.2% (inactive) | 
20 | Cc1ccc(S(=O)(=O)/N=C2\C=C(NS(=O)(=O)c3ccc(C)cc3)C(=O)c3ccccc32)cc1 | -17% (inactive) | 
21 | CN(C)c1ccc(/C=c2\[nH]c(=O)/c(=C/c3ccc(N(C)C)cc3)[nH]c2=O)cc1 | 7.38% (inactive) | 
22 | Cc1nc(CNS(=O)(=O)c2cccnc2)cs1 | 0.995% (inactive) | 
23 | Nc1nc2cc(Cl)ccc2n1N | 0.774% (inactive) | 
24 | COc1ccc(CCNC(=O)CSc2nc3[nH]ncc3c(=O)n2-c2cccc(C(F)(F)F)c2)cc1OC | 0.314% (inactive) | 
25 | COc1ccc(OC)c(C(=O)c2coc3ccc(OC)cc23)c1 | -6.37% (inactive) | 
26 | CCn1c(/C=C/c2ccc([N+](=O)[O-])o2)nc2ccccc2c1=O |  | 5.17 µM (active)

Row | SMILES | activity change, negative = cytotoxicity | Potency
27 | COc1ccc(C(=O)Nc2onc3c2CCCC3)cc1 | -22.3% (inactive) | 
28 | CN(C)C(CNC(=O)c1cc2ccccc2o1)c1ccccc1 (centres undefined) |  | 16.4 µM (active)
29 | CCOc1cc(C(C(=O)NCC2CCCO2)N(C(=O)Cn2nnc3ccccc32)c2cccc(OC)c2)ccc1O (centres undefined) | -0.512% (inactive) | 
30 | N#CC1=C(SCc2ccccc2)NC(=O)C(C#N)C12CCCC2 (centres undefined) |  | 14.6 µM (active)
31 | CCOc1ccc(CNC(=O)c2ccc3c(c2)nnn3C2CCCC2)cc1 | 5.56% (inactive) | 
32 | COc1ccc(C(=O)CC(=O)C(=O)Nc2cc([N+](=O)[O-])ccc2OC)cc1 | -1.07% (inactive) | 
33 | CN(C(=O)CC(NC(=O)c1ccccc1)(c1ccccc1)c1ccccc1)c1ccccc1 |  | 10.3 µM (active)
34 | COc1ccc2c(CN3CCN(S(=O)(=O)c4cccs4)CC3)cc(=O)oc2c1 |  | 13 µM (active)
35 | Nc1ccccc1-c1nc2ccncc2[nH]1 | -2.3% (inactive) | 
36 | CCN(CC)C(=O)CSc1nnc(CNc2ccc(F)cc2)n1Cc1ccco1 | -7.12% (inactive) | 
37 | COc1ccc(-n2nnnc2SCC(=O)c2ccc(OC)c(OC)c2)cc1 |  | 18.4 µM (active)
38 | COc1ccc(S(=O)(=O)N2CCCCC2c2cc(C(=O)NCc3ccc(F)cc3)no2)cc1 (centres undefined) | -24.5% (inactive) | 
39 | CN(C)c1ccc(NC(=O)CSc2nc(-c3ccco3)cc(C(F)(F)F)n2)cc1 | -4.3% (inactive) | 
40 | CN(CCC#N)c1ccc(C=O)cc1 | -7.28% (inactive) | 
41 | CN(Cc1cccnc1)C(=O)c1cc(COc2ccc3ncccc3c2)on1 |  | 5.17 µM (active)
42 | Cc1cc2nn(-c3ccc(Cl)cc3)nc2cc1NC(=O)C(C)C | 9.32% (inactive) | 
43 | COc1ccc(CC(N)c2csc(NC(=O)Cc3ccccc3)n2)cc1 (centres undefined) | 2.07% (inactive) | 
44 | c1cc(-c2nn[nH]n2)ccc1CN1CCCCC1 | -12.7% (inactive) | 
45 | Cc1ccc(C(=O)N/C(=C\c2cn(C)c3ccccc23)C(=O)N2CCN(C)CC2)cc1 | 7.97% (inactive) | 
46 | Fc1ccccc1COc1ccccc1CNCc1ccncc1 |  | 6.51 µM (active)
47 | COc1ccc(-c2cc(NC(C)=O)c3ncc(-c4cc(OC)c(OC)c(OC)c4)n3c2)cn1 |  | 13 µM (active)
48 | O=C(c1cccs1)N1CCN(Cc2ccc3c(c2)OCO3)CC1 | -13.2% (inactive) | 
49 | COCCNC(=O)c1ccc(Cn2c(SCC(=O)NCC3CCCO3)nc3ccc(Br)cc3c2=O)cc1 (centres undefined) | 19.5% (inactive) | 
50 | COc1cccc(CNC(=O)C(NS(=O)(=O)c2ccc3nc(C)sc3c2)C(C)C)c1 (centres undefined) | -18.7% (inactive) | 
51 | COc1ccc(C)cc1S(=O)(=O)NC1CCCCC1 | 0.661% (inactive) | 
52 | O=C(Nc1ccc(F)cc1)c1ccc(S(=O)(=O)NCc2cccnc2)cc1 | 0% (inactive) | 

Row | SMILES | activity change, negative = cytotoxicity | Potency
53 | COc1ccc(C(O)c2nc(-c3ccc(OC)nc3)cs2)cc1 (centres undefined) | -18.5% (inactive) | 
54 | Nc1cc(=O)c2[nH]cnc2[nH]1 | 11.3% (inactive) | 
55 | O=C1NC(O)CCN1C1CC(O)C(CO)O1 (centres undefined) | 3.08% (inactive) | 
56 | Cc1cccc(C(=O)Nc2ccccc2N2CCN(c3ccc(F)cc3)CC2)c1 | -30.1% (inactive) | 
57 | CCCNC(=O)C1(C)CCCN(C(=O)c2oc3ccccc3c2C)C1 (centres undefined) | 2.13% (inactive) | 
58 | COc1cc(OC)c(/C=N/NC(=O)c2ccc([N+](=O)[O-])cc2)cc1Br | 8.39% (inactive) | 
59 | O=C(CNC(=O)c1ccc(Br)o1)Nc1ccccc1 | 16% (inactive) | 
60 | CCc1nn(CC(=O)Nc2cccc(C)c2C)c(=O)c2cc3sccc3n12 | 2.25% (inactive) | 
61 | CC1=NCCN1S(=O)(=O)c1cccc([N+](=O)[O-])c1 | 20.1% (inactive) | 
62 | COc1cc2nnn(-c3ccncc3)c2cc1OC | -1.5% (inactive) | 
63 | COc1cccc(CNC(=O)c2cccnc2Sc2ccc(Cl)cc2)c1 | 18.3% (inactive) | 
64 | COc1ccc(C(=O)NC2CC(C)(C)Cc3c2cnn3-c2ccccc2)c(OC)c1 (centres undefined) | -23.7% (inactive) | 
65 | COc1ccc(C(CNCC(=O)Nc2ccccc2F)N(C)C)cc1 (centres undefined) | -28% (inactive) | 
66 | CC(=O)Nc1ccc(CNc2nc(NCCN(C)C)nc3cc(-c4ccccc4)sc23)cc1 | 16.7% (inactive) | 
67 | CCCCN(C=O)c1c(CC)nc2c(OCCC3CCCCC3)cccn12 |  | inactive
68 | O=C(COc1ccc2c(C(F)(F)F)cc(=O)oc2c1)Nc1ccc2c(c1)OCCO2 | 0% (inactive) | 
69 | CN(N=O)c1ccc(C=C2c3ccccc3-c3ccccc32)cc1 | 3.84% (inactive) | 
70 | COc1ccc(N2C(=O)C(CC(=O)Nc3ccc(F)cc3)N(CCc3cccs3)C2=O)cc1 (centres undefined) |  | 18.4 µM (active)
71 | Cc1nn(-c2ccccc2)c(Cl)c1C(=O)Nc1ccccc1 | 0% (inactive) | 
72 | O=C(CSc1oc(-c2ccccc2)nc1S(=O)(=O)c1ccc(Br)cc1)NC1CCCCC1 | 2.61% (inactive) | 
73 | O=C(C[C@H]1CC[C@H]2[C@@H](COC[C@H](O)CN2C(=O)c2ccccn2)O1)N1CCN(c2ccccc2)CC1 | -1.19% (inactive) | 
74 | Cc1cccc(CN2CCN(C3CN(Cc4cn(Cc5ccccc5F)nn4)S(=O)(=O)C3)CC2)c1 (centres undefined) | -1.94% (inactive) | 
75 | CCCC(=O)N1CCN(c2nc3c(OC)ccc(C)c3s2)CC1 | -4.94% (inactive) | 
76 | CC(C)Cn1cc(-c2cncc3nccn23)cn1 | 3.33% (inactive) | 
77 | c1ccc(C2c3[nH]c4ccccc4c3CCN2Cc2cccn2-c2cccnc2)nc1 (centres undefined) | -0.759% (inactive) | 
78 | Cn1c(-c2ccc(F)cc2)cnc1SCC(=O)NCc1ccco1 | -15.2% (inactive) | 

Row | SMILES | activity change, negative = cytotoxicity | Potency
79 | Cn1c(=O)c2c(nc(NCc3ccccc3)n2CC(N)=O)n(C)c1=O | -8.35% (inactive) | 
80 | COc1ccc(CC(=O)Nc2c3c(nn2-c2cccc(Cl)c2)CS(=O)C3)cc1 (centres undefined) | -4.66% (inactive) | 
81 | CCCC(=O)N1CCC1(C)C(=O)NCc1ccc(C(C)C)cc1 (centres undefined) | 5.11% (inactive) | 
82 | O=C(N/N=C\c1ccc(Br)cc1)c1ccc(Cn2cccn2)o1 |  | 11.6 µM (active)
83 | O=c1c(=O)n(Cc2c(F)cccc2Cl)ccn1Cc1ccccc1 | 10.3% (inactive) | 
84 | C=CCn1c2ccccc2c2nnc(SC(CC)C(=O)Nc3nc(C)c(C(=O)OCC)s3)nc21 (centres undefined) |  | 2.31 µM (active)
85 | COc1ccc(-c2csc(N3CCN(Cc4ccc5c(c4)OCO5)CC3)n2)cc1 |  | 13 µM (active)
86 | CO[C@H]1O[C@@H]2O[C@@]3(C)CC[C@@H]4[C@@H](C)CC[C@@H]([C@H]1C)[C@@]24OO3 | 15.3% (inactive) | 
87 | COc1cccc(OC)c1C(=O)N1CCN(Cc2ccccc2F)CC1 | 2.02% (inactive) | 
88 | COc1cccc(-c2cc3nc(NCCOc4ccccc4Cl)n(C)c(=O)c3s2)c1 | 0.524% (inactive) | 
89 | COc1ccc(C(=O)N2CC3(C)CC2CC(C)(C)C3)cc1OC (centres undefined) |  | 23.1 µM (active)
90 | Cc1ccccc1Nc1nnc(SCC(=O)c2cc3ccccc3o2)s1 | 0% (inactive) | 
91 | COc1ccc(S(=O)(=O)Nc2cccnc2)c(Cl)c1Cl | -23.8% (inactive) | 
92 | COc1cccc(CNC(=O)CN2C(=O)CCc3cc(S(=O)(=O)N4CCOCC4)ccc32)c1 | -9.66% (inactive) | 
93 | O=C(CNS(=O)(=O)c1cccs1)N1CCN(c2ccccc2Cl)CC1 | -4.89% (inactive) | 
94 | C=CCNC(=O)CSc1nc2scc(-c3ccco3)c2c(=O)n1CC=C | -16.8% (inactive) | 
95 | COc1cccc(CNC(=O)c2ccc3c(Cl)c4c(nc3c2)CCCC4)c1 | -11.6% (inactive) | 
96 | Cn1c(=N)n(CC(O)c2cccs2)c2ccccc21 (centres undefined) | 4.57% (inactive) | 
97 | CN(C)C(CNC(=O)c1cccc(S(=O)(=O)N2CCc3ccccc3C2)c1)c1ccccc1 (centres undefined) | 5.99% (inactive) | 
98 | Cc1ccc(C)c(N2CCN(C(=O)CN3C(=O)COc4ccc(S(=O)(=O)N5CCCCCC5)cc43)CC2)c1 | -1.22% (inactive) | 
99 | COc1ccc(OCCn2cc(C(=O)C3CCCCC3)c3ccccc32)cc1 | -19% (inactive) | 
100 | Cc1ccc(Cc2cnc(NC(=O)/C(C#N)=C/c3ccc(-c4cccc([N+](=O)[O-])c4)o3)s2)cc1 |  | 18.4 µM (active)
101 | CCC(=O)Nc1ccc(C(=O)CSc2nnc(CNc3ccc(Cl)cc3)o2)cc1OC |  | 14.6 µM (active)
102 | Nc1ncnc2nnsc12 | -6.07% (inactive) | 
103 | COc1ccc(/C=C(\C#N)c2c[nH]c3ccccc23)cc1 |  | 1.3 µM (active)
104 | O=C(CNCCC1=CCCCC1)Nc1ccccc1N1CCCCCC1 |  | 11.6 µM (active)
